Source: PubChem BioAssay AID1347076 (National Center for Advancing Translational Sciences (NCATS), 2019)
Hit rate of the full screen: of about 400,000 compounds, about 13,000 (3.2%) were called active. Inconclusive results (about 18%) are left out. Calls follow the shape of the dose curve; as a rule, active = well fitted cell-killing curve with a large enough effect; inconclusive = small, poorly fitted or top-dose-only effect, or effect the other way; inactive = flat fitted curve, though single readings scatter. Many of the other results were omitted from the sample, so actives are more common in it than they were.

Assay: qHTS assay for MDR1-selective chemotherapeutics: Primary screen using the drug-selected MDR subline cells KB-V1; also: nearly all actives have a fitted effect of over 60% in size
Details: KB-V1 MDR cells viability, CellTiter-Glo, 72 h; series mostly up to 46.1 µM; activity change, negative = cytotoxicity: at the top concentration
Description: A prime difficulty in effectively treating cancer is the development of cellular resistance to multiple structurally unrelated anticancer drugs, a phenomenon known as multidrug resistance (MDR). […] Numerous strategies to overcome P-gp-mediated MDR have been explored, including the design of drugs that evade recognition and efflux, and development of inhibitors to block efflux and restore drug accumulation. […] An alternative approach is to exploit resistance by identifying drugs that target MDR cells over the non-resistant parental cells from which they were selected. […] The development of MDR1-selective agents represents a new strategy for resolving multidrug resistance, as it remains a long-standing clinical challenge for cancer chemotherapy.
Our goal is to identify compounds that selectively kill P-gp-expressing MDR cells. We will identify MDR1-selective compounds by comparing toxicity of compounds in the screening library against parental, drug-naive (KB-3-1) adenocarcinoma cells as well as their drug-selected MDR sub-line (KB-V1). The differential toxicity of compounds against these two cell lines will be used to identify MDR1-selective compounds, whose cytotoxicity is potentiated, rather than diminished, by P-gp expression. This assay will be utilized to conduct a quantitative high-throughput screen (qHTS) in collaboration with the NIH Chemical Genomics Center to identify selective agents, and probe hits arising from the screen will be validated using secondary assays and characterized through a well-established follow-up research program. This screen was run against the entire NCGC library collection of about 400,000 compounds.
NIH Molecular Libraries Probe Production Network [MLPCN]
NIH Chemical Genomics Center [NCGC]
PI: Michael Gottesman, National Cancer Institute, NIH
Briefly, 5 microL of media containing either KB-V1 cells (columns 1-2, 4-48) are dispensed into Greiner white, treated solid-bottom 1536-well assay plates (media-only control is added to column 3). Compounds are then transferred via Kalypsys pin tool equipped with 1536-pin array (10 nL slotted pins, V&P Scientific, San Diego, CA). Following addition of compound, the plates are incubated at 37 degrees C for 72 hours. CellTiter-Glo (2.5 µL/well) is then added, and the plates are read in a ViewLux reader (Perkin-Elmer, clear luminescence filter, 1 second exposure, 1x binning) following a 10 minute incubation. All cells are dispensed in DMEM phenol-red free media containing 10% FBS.
Library plates were screened starting from the lowest and proceeding to the highest concentration. Vehicle-only plates, with DMSO being pin-transferred to columns 5-48, will be inserted uniformly at the beginning and the end of each library in order to monitor and record any shifts in the background, which can be affected by reagent dispensers or loss in enzyme activity over time. Screening data will be corrected, normalized, and concentration-effect relationships will be derived by using publicly-available NCGC, NCATS curve fitting algorithms (http://ncgc.nih.gov/pub/openhts).
% is scaled to controls: 0 for no effect and ±100 for the full control effect; potency is read from the fitted curve at half-maximal effect.

**Q.** Which Potency does the source give for CCCN(CC(=O)Nc1ccccc1OC)C(=O)CCC(=O)c1ccc(F)cc1 here?
**A.** 10.3 µM (active)

**Q.** With Cc1cc2c(cc1C)N1C(=O)c3cc4ccccc4cc3NC(=O)C1C(=O)N2 (centres undefined) as the molecule, how does the “activity change, negative = cytotoxicity” value read?
**A.** 18.4% (inactive)

**Q.** For Cc1cc(S(=O)(=O)NC2CCCC2)ccc1-n1cnnn1, which “activity change, negative = cytotoxicity” value is on record?
**A.** 0.365% (inactive)

**Q.** Which Potency does the source give for COc1ccccc1CCNC(=O)c1cnccn1 here?
**A.** 16.4 µM (active)

**Q.** Which “activity change, negative = cytotoxicity” value does the source give for O=c1[nH]nc(CSCc2ccccc2Cl)[nH]1 here?
**A.** 3.22% (inactive)

**Q.** With Cc1ccc(S(=O)(=O)N2CCOCC2)cc1NC(=O)c1ccncc1 as the molecule, how does the “activity change, negative = cytotoxicity” value read?
**A.** -0.489% (inactive)

**Q.** For COc1cc(C(O)c2nc(-c3cnn(C)c3)cs2)ccc1F (centres undefined), which “activity change, negative = cytotoxicity” value is on record?
**A.** -7.75% (inactive)

**Q.** With O=C1OCCOC2CCCc3oc(-c4ccccc4)c1c32 (centres undefined) as the molecule, how does the “activity change, negative = cytotoxicity” value read?
**A.** 29.6% (inactive)

**Q.** With CC(=O)c1c(C)[nH]c(C(=O)COC(=O)c2cccc(S(=O)(=O)N(C)c3ccccc3)c2)c1C as the molecule, how does the Potency read?
**A.** 11.6 µM (active)

**Q.** For CCCCC(CCCC)c1ccc(C=Nc2ccc(/C=C/c3ccnc4ccccc34)cc2)cc1, which “activity change, negative = cytotoxicity” value is on record?
**A.** 0% (inactive)

**Q.** For CCOc1ccc(Nc2nc3c(S(=O)(=O)c4cccc(Cl)c4)nnn3c3ccsc23)cc1, which “activity change, negative = cytotoxicity” value is on record?
**A.** 1.29% (inactive)

**Q.** For COc1ccc(C2NC(=O)c3ccccc3N2)cc1 (centres undefined), which “activity change, negative = cytotoxicity” value is on record?
**A.** 0% (inactive)

**Q.** Which “activity change, negative = cytotoxicity” value does the source give for COc1ccc(CN(C(=O)c2cccs2)c2nccs2)cc1OC here?
**A.** -25.9% (inactive)

**Q.** With Cc1cc2nc(-c3ccc(Cl)cc3)c(Cc3cccc(F)c3)n2c(C)c1Br as the molecule, how does the “activity change, negative = cytotoxicity” value read?
**A.** 13.2% (inactive)

**Q.** For S=c1[nH]c(=S)c2n[nH]nc2[nH]1, which “activity change, negative = cytotoxicity” value is on record?
**A.** -23.8% (inactive)

**Q.** For COc1c(Cl)cc(Cl)cc1C(=O)Nc1cccc2cccnc12, which “activity change, negative = cytotoxicity” value is on record?
**A.** -0.513% (inactive)

**Q.** For CNc1nccc(-c2ccc(Cl)cc2)c1C#N, which Potency is on record?
**A.** 8.2 µM (active)

**Q.** For O=C(Nc1ccccc1)c1ccc(NC(=O)c2cccs2)cc1, which “activity change, negative = cytotoxicity” value is on record?
**A.** 0% (inactive)

**Q.** With Cc1nn(CC(=O)N/N=C/c2ccc(F)cc2)c(C)c1[N+](=O)[O-] as the molecule, how does the “activity change, negative = cytotoxicity” value read?
**A.** 18.1% (inactive)

**Q.** Which “activity change, negative = cytotoxicity” value does the source give for Cc1ccc2[nH]c(=O)c(CN(CC3COCCO3)C(=O)Nc3ccccc3C)cc2c1 (centres undefined) here?
**A.** -18.7% (inactive)

**Q.** For C[C@H]1CN([C@@H](C)CO)S(=O)(=O)c2ccc(-c3cccc(F)c3)cc2O[C@@H]1CN(C)C, which “activity change, negative = cytotoxicity” value is on record?
**A.** -17.3% (inactive)

**Q.** For Cc1ccc(NC(=O)Cn2nnc(C(=O)NCc3ccco3)c2N)c(C)c1, which “activity change, negative = cytotoxicity” value is on record?
**A.** 20.9% (inactive)

**Q.** Which “activity change, negative = cytotoxicity” value does the source give for CN(C(=O)CSc1nnnn1-c1ccccc1)C1CCCCC1 here?
**A.** -7.24% (inactive)

**Q.** For CCS(=O)(=O)c1nc(S(=O)(=O)c2ccc(C)cc2)c(NCc2ccc(Cl)cc2)s1, which “activity change, negative = cytotoxicity” value is on record?
**A.** -0.968% (inactive)

**Q.** With CCNC(=S)Nc1ccc2c(c1)c(=O)n(C)n2Cc1ccc(Cl)cc1 as the molecule, how does the “activity change, negative = cytotoxicity” value read?
**A.** -0.147% (inactive)

**Q.** Which Potency does the source give for COc1ccc(OC)c(C(=O)c2coc3ccc(O)c(CN4CCOCC4)c23)c1 here?
**A.** 7.31 µM (active)

**Q.** With CCCCC(=O)N(C)c1c(CC)nc2c(OCc3ccc(Cl)cc3Cl)cccn12 as the molecule, how does the Potency read?
**A.** 16.4 µM (active)

**Q.** Which Potency does the source give for COC(=O)[C@@]1(Sc2ccc(C)cc2)CC(=O)N(c2cccc(SC)c2)[C@@H]1c1ccccc1 here?
**A.** 20.6 µM (active)

**Q.** For Cc1cn([C@H]2C[C@H](O)[C@@H](CNC(=O)[C@H](N)Cc3cccnc3)O2)c(=O)[nH]c1=O, which “activity change, negative = cytotoxicity” value is on record?
**A.** -5.22% (inactive)

**Q.** For Cc1ccc(NS(=O)(=O)c2cc3c(cc2Br)NC(=O)CO3)cc1C, which “activity change, negative = cytotoxicity” value is on record?
**A.** -18.7% (inactive)

**Q.** With Cc1ccc(-c2nc3cccc(C)n3c2Nc2ccc3c(c2)OCCO3)cc1 as the molecule, how does the “activity change, negative = cytotoxicity” value read?
**A.** -6.68% (inactive)

**Q.** Which “activity change, negative = cytotoxicity” value does the source give for CC(C)CNS(=O)(=O)c1ccc(CCC(=O)NCc2ccc(Cl)cc2)cc1 here?
**A.** -5.32% (inactive)

**Q.** Which Potency does the source give for COc1cc(OC)c2c(-c3cccc(-c4cccc(N)c4)c3)cc(=O)oc2c1 here?
**A.** 7.31 µM (active)

**Q.** For O=C(NC1CCCCCC1)c1cccnc1Sc1ccc(Cl)cc1, which “activity change, negative = cytotoxicity” value is on record?
**A.** 2.94% (inactive)

**Q.** For COc1ccc(-n2nnnc2-c2nc3ccccc3s2)cc1, which “activity change, negative = cytotoxicity” value is on record?
**A.** -7.27% (inactive)

**Q.** With CN(Cc1c(F)cccc1Cl)C(=O)COC(=O)Cn1cnc2ccccc2c1=O as the molecule, how does the “activity change, negative = cytotoxicity” value read?
**A.** -0.17% (inactive)

**Q.** For CCOC(=O)c1ccc(-c2ccc(C(=O)Nc3cccnc3)o2)cc1, which “activity change, negative = cytotoxicity” value is on record?
**A.** -20.6% (inactive)

**Q.** With Cc1nc2c(-c3ccccc3)c(C)nn2c(C)c1CCC(=O)NCCc1ccccc1 as the molecule, how does the “activity change, negative = cytotoxicity” value read?
**A.** -0.983% (inactive)

**Q.** Which Potency does the source give for Cn1nc(C(F)(F)F)c(C(=O)Nc2cccc(C(F)(F)F)c2)c1SCc1ccc(Cl)cc1 here?
**A.** 18.4 µM (active)

**Q.** For O=C(Nc1cccnc1)c1noc2c1CCCCC2, which Potency is on record?
**A.** 23.1 µM (active)

**Q.** For CCOC(=O)c1cccc(NC(=O)C(Cc2ccccc2)NS(=O)(=O)c2cccc3nsnc23)c1 (centres undefined), which “activity change, negative = cytotoxicity” value is on record?
**A.** -8.85% (inactive)

**Q.** With CN(C)C1CN(Cc2cn(Cc3ccccc3)nn2)S(=O)(=O)C1 (centres undefined) as the molecule, how does the “activity change, negative = cytotoxicity” value read?
**A.** 12% (inactive)

**Q.** Which “activity change, negative = cytotoxicity” value does the source give for COCCOCCn1cnc2ccccc21 here?
**A.** -0.954% (inactive)

**Q.** Which “activity change, negative = cytotoxicity” value does the source give for CCc1nc2c(OCc3ccc(C(=O)OC)cc3)cccn2c1N(C)C(=O)C(C)C here?
**A.** 0.64% (inactive)

**Q.** Which “activity change, negative = cytotoxicity” value does the source give for Cc1ccc(S(=O)(=O)N2CC[C@H]3[C@@H](C2)C(=O)C[C@@H](c2ccccc2)N3S(=O)(=O)c2ccc(C)cc2)cc1 here?
**A.** 9.68% (inactive)

**Q.** Which “activity change, negative = cytotoxicity” value does the source give for CN(CC(=O)Nc1cccc2c1CCCC2)S(=O)(=O)c1ccc(Cl)cc1 here?
**A.** -1.34% (inactive)

**Q.** Which “activity change, negative = cytotoxicity” value does the source give for CC(Nc1ccccc1)c1cccnc1 (centres undefined) here?
**A.** 35.2% (inactive)

**Q.** With O=S1(=O)CC(N2CCN(CCO)CC2)CN1C1CCCC1 (centres undefined) as the molecule, how does the “activity change, negative = cytotoxicity” value read?
**A.** -0.341% (inactive)

**Q.** For CCc1ccc(N(CC)C(=O)CCn2cnc3onc(-c4ccc(F)cc4)c3c2=O)cc1, which “activity change, negative = cytotoxicity” value is on record?
**A.** 6.69% (inactive)
